54 molecules from ChEMBL document CHEMBL4513216, “Probing the Open Global Health Chemical Diversity Library for Multistage-Active Starting Points for Next-Generation Antimalarials” (ACS Infect Dis, 2020) can be followed below.

Molecules are shown by their SMILES. Among all 69,000 compounds or so, about 8,600 (12%) showed an effect of 50% or more. This is one part of a sample in which strong results are shown more often than they occur.

This assay relates to Plasmodium berghei. The assay can be described thus: Screen against P. berghei liver stage (PbLuc), transformed with Luciferase, at 10uM. In kind it is functional, HepG2. The settings on record: tested at 10 uM.
`CCc1nnc(CN(CC)C(=O)C2CC(=O)N(Cc3cccnc3)C2)o1` (centres undefined): the INHIBITION worked out at 23.5%.

As to `COc1ccc(CN(CCC#N)CCN2CCOCC2)c(OC)c1`, the INHIBITION is 31.9%.

With `Cn1ncc2c(=O)[nH]c(CN3CCCC3c3ccsc3)nc21` (centres undefined), the INHIBITION was -19.6%.

Turning to `COc1coc(CN2CCCC(CCc3ccccc3C)C2)cc1=O` (centres undefined), the INHIBITION is given as 46.4%.

As to `O=C(c1cn(-c2ccccc2)nn1)N1CCOCC(O)C1` (centres undefined), the INHIBITION is on record as -28.1%.

Turning to `COCCN1CCN(Cc2ccc(OCc3nccn3C)cc2)CC1`, the INHIBITION came out at -3.7%.

Take `COc1ccc2c(ccn2CCC(=O)Nc2nc[nH]n2)c1`: the INHIBITION worked out at 29.9%.

Turning to `CC(=O)N1CCC2(CC1)COCCN2CCN(C)C`, the INHIBITION amounted to -8.94%.

As for `CCCc1noc(-c2cn(CC(=O)N(CC)CC)nn2)n1`, the INHIBITION is recorded as -51.7%.

Take `COc1ccc(Cl)cc1NCc1cc(C)on1`: the INHIBITION is given as 11.783%.

In the case of `COc1c(CNCc2ccnc(N(C)C)c2)c(C(C)C)nn1C`, the INHIBITION is listed as 9.47%.

Regarding `Cc1cnn(C2CCCN(C(=O)CCc3ccncc3)C2)c1` (centres undefined), the INHIBITION is 26.4%.

For the molecule `Cc1csc(N(C)C(=O)C(c2c(F)cccc2Cl)N(C)C)n1` (centres undefined), the INHIBITION is given as 9.04%.

For `Cc1nc(CN2CCO[C@@H]3CN(Cc4ccsc4)C[C@@H]3C2)cs1`, the INHIBITION was determined as 22.5%.

Regarding `CC(C)OCCCNC(=O)C1CCCN(c2ccc3nncn3n2)C1` (centres undefined), the INHIBITION is given as 32.3%.

As to `Cc1ccc2nc(CN(C)Cc3[nH]nc4c3CCC4)[nH]c2c1C`, the INHIBITION worked out at -59.5%.

As to `COc1cc(-c2cccc3c2OC(CN)C3)cc(OC)c1OC` (centres undefined), the INHIBITION is listed as 48%.

As for `CCS(=O)(=O)NCC(=O)NC1(C)CCc2ccccc2C1` (centres undefined), the INHIBITION is recorded as -9.39%.

`Cc1ccccc1-n1nccc1NC(=O)CCOC(C)C`: the INHIBITION was determined as 43.8%.

Consider `O=C1CCCCN1CCC(=O)N1CCCCC1c1ccc(F)cc1` (centres undefined), for which the INHIBITION is 53.6%.

On to `CNC(=O)NC(=O)CSc1ccc2c(c1)CCC2`, for which the INHIBITION turned out to be 54.3%.

As for `Cc1noc(C)c1C(=O)N[C@@H]1CCC[C@@H](Oc2ccccc2)[C@@H]1O`, the INHIBITION worked out at 17.39%.

With `CCN(CCNC(=O)Nc1nnc(C)s1)C(=O)OC(C)(C)C`, the INHIBITION is recorded as -19.3%.

Consider `Cc1cc(Br)oc1C(=O)N1CCCN(CC(N)=O)CC1`, for which the INHIBITION was 30.3%.

Turning to `Cn1ccc(C(=O)N2CCCC(c3cc(O)n(C)n3)C2)n1` (centres undefined), the INHIBITION is reported as 36.4%.

Turning to `CC(C)CCN1C(=O)C2(NC(=O)c3ccccc3O2)c2ccccc21` (centres undefined), the INHIBITION amounted to 55.1%.

For `CC(C)NC(=O)[C@H]1C[C@@H]2[C@@H](C1)OCCN2Cc1nccs1`, the INHIBITION is 16.9%.

As to `Cc1cnc(CNC(=O)NCc2cccnc2N(C)C)s1`, the INHIBITION was 45.8%.

As to `Cc1cnn(CC(C)NCc2ccc(C#N)cc2)c1` (centres undefined), the INHIBITION was found to be 32.8%.

For `Cc1ccc(C(=O)N2CCCS2(=O)=O)cc1Cl`, the INHIBITION is reported as 21.1%.

In the case of `NC(=O)CN1CCC(c2cncc(-c3cccc(Cl)c3)n2)CC1`, the INHIBITION was -40.6%.

For the molecule `Cc1cc(N2CCCC(c3nncn3C3CC3)C2)ncn1` (centres undefined), the INHIBITION stood at 53.5%.

In the case of `COc1cccc(CN(C)C(=O)CCC(=O)c2ccc(Cl)cc2)c1OC`, the INHIBITION is reported as 40.1%.

Turning to `CCS(=O)(=O)c1ccc(N2CCC(NC(=O)CCC(C)C)CC2)cc1`, the INHIBITION is reported as 42.6%.

Turning to `O=C(CSCC1CC1)N1CCCN(c2ccc(F)cc2)CC1`, the INHIBITION is 59.4%.

Regarding `O=C(NCCCO)c1nnsc1-c1ccccc1`, the INHIBITION turned out to be 46.6%.

Take `CCc1nnsc1C(=O)N1CCCC(c2nc3ccccc3[nH]2)C1` (centres undefined): the INHIBITION is 26.9%.

With `O=C(NCC1CCN(Cc2cc3ccccc3[nH]2)C1)C1CCCCC1` (centres undefined), the INHIBITION is on record as 54.1%.

Consider `O=C1CN(C(=O)C2CCCCC2)CC(O)CN1Cc1ccco1` (centres undefined), for which the INHIBITION is -11.1%.

Regarding `CCC(=O)N1CCC(c2nc3c(c(NC)n2)CN(C)CC3)C1` (centres undefined), the INHIBITION was determined as -22.6%.

As for `Cn1c(Cn2ccnc2)nnc1C1CCN(C(=O)c2ccncc2)CC1`, the INHIBITION came out at -22.1%.

`CNc1nc2cn(CCc3ccccc3)c(=O)c-2c[nH]1`: the INHIBITION came out at -32.1%.

Turning to `COc1ncccc1CNC1CCc2c(ccc(=O)n2CC2CC2)C1` (centres undefined), the INHIBITION was 55.7%.

As for `O=S(=O)(c1ccc(-c2cnco2)cc1)N1CCCC2(CCNCC2)CC1`, the INHIBITION came to 52.7%.

In the case of `COc1nn(C)c2c1CCCN(C(=O)c1cccc(C)n1)C2`, the INHIBITION was 31.2%.

With `Cc1ncnc(N2CCCN(c3nc4ccccc4s3)CC2)c1C`, the INHIBITION is recorded as 89.6%.

With `CC1CCN(C(=O)CN(Cc2ccco2)C2CC2)CC1`, the INHIBITION is 37%.

As to `Cc1csc(N2CCN(CC(=O)Nc3nncs3)CC2C)n1` (centres undefined), the INHIBITION is 40.9%.

As to `c1cc(-c2ccc3nc(C4CCN(CC5CC5)CC4)nn3c2)cs1`, the INHIBITION was 23.6%.

Regarding `O=C(c1ccoc1)N1CCO[C@]2(CCC[C@@H]2COCc2ccncc2)C1`, the INHIBITION was found to be -6.23%.

Turning to `CCCn1cc2nc(N3CCCC3)[nH]cc-2c1=O`, the INHIBITION amounted to 44.9%.

As for `O=S(=O)(c1cc2ccccc2o1)N1CCCC1`, the INHIBITION was 59.4%.

Regarding `Cc1ccc(-c2nc(CCNC(=O)NC3CCC(O)CC3)co2)cc1` (centres undefined), the INHIBITION amounted to 68.8%.

With `Cc1noc(CNC(=O)CN(C)c2nc3c(F)cccc3s2)n1`, the INHIBITION was 47%.
